Screening data from PubChem BioAssay.
Giardia killer = Small Molecules that selectively kill Giardia lamblia: qHTS | activity change, % at 7.66 µM, hits read low | 0.15% of 340,000 active | AID 540267, 2011 | Giardia lamblia trophozoite viability; in the data active = activity change below about -80%; inconclusive = between about -30% and that limit;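 also: parasites exposed to compound for two days anaerobically before the ATP read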
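Compounds were tested on trophozoites seeded at 100 cells/well and held 48 hrs at 37 deg C anaerobically. An ATP-based luminescent kit measured the remaining live cells.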
MCF10A rerep = A quantitative high throughput screen for small molecules that induce DNA re-replication in MCF 10a normal breast cells. 2.9% of 350,000 active. Potency, µM (titrated, usually from 46.1 µM), usual class: activators. MCF 10A DNA re-replication, Hoechst nuclear intensity, 48 h; also: nearly all actives have a fitted effect of over 50% in size
RORg inh = qHTS for inhibitors of ROR gamma transcriptional activity; Nuclear receptor ROR-gamma (Mus musculus), P51450; Drosophila S2 Gal4-RORgamma UAS-luciferase reporter, 20 h; Potency, µM (doses to about 53.6 µM), most hits filed as inhibitors; 5.4% of 310,000 active; AID 2551, 2010; also: nearly all actives have a fitted effect of over 60% in size
Target sequence (P51450 whole entry, looked up, the tested form may be a part): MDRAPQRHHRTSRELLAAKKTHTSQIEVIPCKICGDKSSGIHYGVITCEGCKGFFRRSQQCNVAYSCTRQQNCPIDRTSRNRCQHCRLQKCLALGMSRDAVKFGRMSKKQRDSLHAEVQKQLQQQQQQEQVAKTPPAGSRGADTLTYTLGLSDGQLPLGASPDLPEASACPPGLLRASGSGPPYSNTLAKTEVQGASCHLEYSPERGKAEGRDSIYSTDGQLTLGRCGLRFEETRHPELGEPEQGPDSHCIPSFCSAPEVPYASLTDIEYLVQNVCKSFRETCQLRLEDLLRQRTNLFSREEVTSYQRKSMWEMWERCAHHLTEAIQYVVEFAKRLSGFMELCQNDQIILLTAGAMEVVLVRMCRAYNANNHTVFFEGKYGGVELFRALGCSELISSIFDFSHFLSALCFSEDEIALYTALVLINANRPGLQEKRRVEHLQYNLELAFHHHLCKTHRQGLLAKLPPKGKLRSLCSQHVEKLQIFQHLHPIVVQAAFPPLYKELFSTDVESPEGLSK
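ROR gamma transcriptional activity was tracked as Gal4-UAS luciferase output in stably transfected Drosophila Schneider cells, with compound added 1 hr before 700 uM copper sulfate induction and a 20 hr ambient-temperature incubation.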
SW480 rereplic = A quantitative high throughput screen for small molecules that induce DNA re-replication in SW480 colon adenocarcinoma cells. Potency, µM (doses to about 46.1 µM), usual class: activators. SW480 DNA re-replication, Hoechst DNA content imaging, 48 h. AID 624297, 2012. 1.8% of 340,000 active; also: nearly all actives have a fitted effect of over 55% in size
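First, 250 cells per well were seeded. Next, compound or vehicle (23 nL) was pinned in, plates sat 48 hr at 37 C. Finally Hoechst was added for 40 min before fluorescence scanning.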
VP16 counter = VP16 counterscreen qHTS for inhibitors of ROR gamma transcriptional activity. Drosophila S2 Gal4-VP16 UAS-luciferase, luminescence, 20 h. Potency, µM (series often up to 53.6 µM), actives largely listed as inhibitors. 3.5% of 310,000 active. AID 2546, 2010;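 also: Gal4-VP16 expression switched on by copper sulfate through the metallothionein promoter; nearly all actives have a fitted effect of over 50% in size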
Chronic BCR inh = qHTS Assay to Find Inhibitors of Chronic Active B-Cell Receptor Signaling. Potency, µM (top dose mostly 46.1 µM), hits mostly inhibitors. 0.05% of 340,000 active. ABC-DLBCL IkBa-CBG/CBR reporter, luminescence ratio, 4 h; active = well fitted inhibition curve with a large enough effect in the signal ratio, with a control signal flat, not every such curve was filed as active; inconclusive = small, poorly fitted or top-dose-only effect, or effect the other way, or a change in a side signal; the % refers to the signal ratio
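Cell line TMD8 (human ABC DLBCL), stably expressing tet-inducible CBG68-IkBa fusion and CBR; IMDM/0.5% FBS; cpd up to 46 uM; dox induction, 4 h, 37C/5% CO2; dual luminescence; green/red ratio; MG132 control.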
Large screens that a line does not name were inactive. A selection: hits, their analogues and other compounds. The true share with any hit is near 8.3%. Unless noted, calls follow the shape of the dose curve; as a rule, active = well fitted curve in the direction sought with a large enough effect; inconclusive = small, poorly fitted or top-dose-only effect, or another doubt; inactive = no such curve, though single readings can be large; an effect the other way counts as inactive or inconclusive.

Cc1ccc(-c2noc(N=O)c2NO)cc1	MCF10A rerep inconclusive, RORg inh 0.71µM, SW480 rereplic inconclusive, VP16 counter 0.63µM, Chronic BCR inh inconclusive
O=C(COC(=O)CNC(=O)c1ccc([N+](=O)[O-])o1)Nc1ncc(Cl)cc1Cl	MCF10A rerep inconclusive (no result: RORg inh, VP16 counter)
CN1c2ccc(Cl)cc2C(=O)NC1c1ccc([N+](=O)[O-])s1 (configuration not stated)	Giardia killer inconclusive, MCF10A rerep 11.6µM, VP16 counter inconclusive
CCCCCCCCCCCCCCCC[n+]1cccc(C(=O)N(CC)CC)c1	MCF10A rerep inconclusive, SW480 rereplic 21µM
CN(Cc1cn(C)nc1-c1ccc(Oc2ccccc2)cc1)CC1COCCO1 (configuration not stated)	none
COc1ccc(NC(=S)NC(=O)/C=C/c2cccs2)cc1	RORg inh 3.55µM, VP16 counter inconclusive, Chronic BCR inh inconclusive
Nc1nc(-c2ccccc2)cn1N	RORg inh 3.2µM, VP16 counter 7.1µM, Chronic BCR inh inconclusive
O=S(=O)(CCN1CCN(C(c2ccccc2)c2ccccc2)CC1)C(F)(F)F	MCF10A rerep inconclusive, RORg inh inconclusive, SW480 rereplic inconclusive, VP16 counter 15.8µM, Chronic BCR inh inconclusive
CCCCN(CC)S(=O)(=O)c1ccc(C(=O)N(CCCN(C)C)c2nc3cc(C)cc(C)c3s2)cc1	RORg inh 11µM, VP16 counter inconclusive
CCCN(CC(=O)Nc1ccc(F)c(F)c1F)C(=O)c1ccc2c(=O)n3c(nc2c1)CCC3	none (no result: RORg inh, VP16 counter)
O=C(C1CC1)N1N=C(c2ccccc2)CC1(O)C(F)(F)F (configuration not stated)	none
CCOC(=O)c1cc(-c2ccc(OC(F)F)cc2)nc2c1c(=O)[nH]c(=O)n2C	Chronic BCR inh inconclusive
CC(=O)Oc1ccc(C2C3=C(CC(C)(C)CC3=O)Nc3cc4c(cc32)OCCO4)cc1 (configuration not stated)	Chronic BCR inh inconclusive
NCCCCCCNS(=O)(=O)c1ccc2c(Cl)cccc2c1	RORg inh inconclusive, VP16 counter 28µM (no result: Giardia killer, MCF10A rerep, SW480 rereplic, Chronic BCR inh)
COc1ccccc1-c1n[nH]c(=S)n1N	none
Oc1ccc(CCc2n[nH]c(=S)n2-c2ccc(F)cc2)cc1	MCF10A rerep inconclusive
CCC[C@@H](CN1CCC[C@H]1CN1C(N)=NC[C@@H]1Cc1ccccc1)N1C[C@@H](Cc2ccccc2)N(CCCC2CCCC2)C1=N	none (no result: RORg inh, VP16 counter)
O=C(NCc1ccccn1)Nc1ccc(Cl)cc1Cl	MCF10A rerep inconclusive
CC1=NN(c2nc(-c3ccccc3)cs2)C(=O)C1N=Nc1ccccc1 (configuration not stated)	Giardia killer inconclusive, RORg inh 7.1µM
c1ccc(N2CCN(c3nc4cc5c(cc4s3)OCCO5)CC2)cc1	Chronic BCR inh inconclusive
COc1ccc(NC(=O)c2nc[nH]c2C(=O)N[C@@H](CC(C)C)C(=O)OC(C)(C)C)cc1	RORg inh 5.62µM, VP16 counter 15.8µM, Chronic BCR inh inconclusive
S=C(N/N=C/c1ccccc1)N1CCOCC1	RORg inh 0.4µM, SW480 rereplic inconclusive, VP16 counter 2.5µM
CCC(CC)C(=O)Nc1nnc(S(=O)(=O)N2CCCC2)s1	none
CC(C)Cn1c(N)c(C(=O)COC(=O)c2cc(-c3ccco3)nc3ccccc23)c(=O)n(C)c1=O	Giardia killer inconclusive
CC(C)Cc1ccc(C(C)C(=O)Nc2cccnc2)cc1 (configuration not stated)	VP16 counter inconclusive
CN1C=CC=C/C1=C1\SC(=S)N(N)C1=O	none
O=C(Nc1nccs1)c1ccc(-c2ccc(F)c(Cl)c2)o1	RORg inh 7.9µM, VP16 counter inconclusive, Chronic BCR inh inconclusive
CN(CCC#N)C(=O)c1cc2c(Cl)nc3ccccc3c2s1	none
CN(C(=O)COc1ccc2c(-c3ccccc3)cc(=O)oc2c1)C1CCS(=O)(=O)C1 (configuration not stated)	MCF10A rerep inconclusive, SW480 rereplic 13µM
Cc1cccc(Cl)c1NC(=S)NCCc1ccccn1	RORg inh inconclusive, VP16 counter inconclusive
O=C(Nc1ccc(S(=O)(=O)NC2=NCCCCC2)cc1)c1ccc(Cl)c([N+](=O)[O-])c1	MCF10A rerep 21µM (no result: RORg inh, VP16 counter)
Cc1cc(NC(=S)NC(=O)/C=C/c2ccc(S(=O)(=O)N3CCOCC3)cc2)ccc1Br	RORg inh 7.08µM, SW480 rereplic inconclusive
COc1cc(-c2n[nH]c(=S)n2-c2cccc(C(F)(F)F)c2)cc(OC)c1OC	Chronic BCR inh inconclusive
CC(C)CN1C(=O)C(=O)N(CC(=O)NC(C)CCc2ccccc2)C1=O (configuration not stated)	MCF10A rerep inconclusive, SW480 rereplic inconclusive (no result: RORg inh, VP16 counter)
Brc1ccc(-c2cnc3n2CCCC3)cc1	MCF10A rerep inconclusive, RORg inh inconclusive, VP16 counter inconclusive, Chronic BCR inh inconclusive
Cc1nnc(SC2CC(=O)N(c3ccccc3)C2=O)s1 (configuration not stated)	MCF10A rerep inconclusive, RORg inh 1.1µM, SW480 rereplic inconclusive, VP16 counter 1µM, Chronic BCR inh inconclusive
COc1ccc(C2=Nn3c(nnc3-c3ccccc3Cl)SC2)cc1OCC1CC1	MCF10A rerep inconclusive, SW480 rereplic 16.4µM, Chronic BCR inh inconclusive (no result: RORg inh, VP16 counter)
CCn1c(SCc2c(Cl)cccc2Cl)nc2nc3c(cc2c1=O)CCCC3	MCF10A rerep 23µM, SW480 rereplic inconclusive (no result: RORg inh, VP16 counter, Chronic BCR inh)
N=c1oc2cc(O)ccc2cc1C(=O)Nc1ccc(F)cc1	MCF10A rerep 9.2µM, RORg inh 11µM, SW480 rereplic 8.2µM, VP16 counter 7.1µM, Chronic BCR inh inconclusive
O=C(CN1C(=O)/C(=C/c2cccc(Cl)c2)SC1=S)NC1C=CS(=O)(=O)C1 (configuration not stated)	MCF10A rerep 14.6µM, RORg inh 12.6µM, SW480 rereplic inconclusive, VP16 counter inconclusive, Chronic BCR inh inconclusive
C=CCn1c(-c2cc3c(s2)CCC(CC)C3)n[nH]c1=S (configuration not stated)	MCF10A rerep inconclusive, RORg inh 2.2µM, VP16 counter inconclusive, Chronic BCR inh inconclusive
CCOC(=O)C1CCCN(S(=O)(=O)Cc2ccc(Cl)cc2)C1 (configuration not stated)	none (no result: RORg inh, VP16 counter)
Cc1cccc(C2=NN(c3ccc(Br)cc3)[C@@H](C(=O)N3CCOC3=O)[C@@H]2c2ccc([N+](=O)[O-])cc2)c1	Giardia killer inconclusive
CCN1CCN(C(=S)NCC2CCCO2)CC1 (configuration not stated)	none
